Assay results from PubChem BioAssay AID488890 (Southern Research Specialized Biocontainment Screening …, 2010).
About 1,300 (0.41%) of roughly 320,000 compounds were called active. Roughly 3% stayed inconclusive and do not appear here. How the calls were made is not given here. Not all results are given here. Entries with a potency or affinity are not part of this list.

Assay: growth inhibition of non-replicating M. tuberculosis (AID 488890);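 further: plate controls were DMSO cells for no effect and high antibiotic wells for full effect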
Details: Mycobacterium tuberculosis non-replicating, at 25 µM, stronger effect = higher value
For `CCOc1ccccc1N1CCN(C(=O)c2cc[n+]([O-])cc2)CC1`, the inhibition was 15.7%.
`CC(=O)Nc1ccc(S(=O)(=O)NCCc2csc(C)n2)cc1` gave an inhibition of -0.23%.
Compound `Cc1ccccc1OCCCC(=O)NCc1ccco1` has an inhibition of 15.7%.
For `O=C(Nc1nc2ccccc2[nH]1)c1cc2ccccc2o1`, the inhibition was 34.8%.
Work on `C/C(=N\Nc1nc2ccccc2[nH]1)c1ccccn1` yielded an inhibition of 78.5%.
In the case of `CCOc1ncccc1C(=O)OCc1ccc([N+](=O)[O-])cc1`, the inhibition is reported as 57.5%.
`CCn1c(N2CCN(C(=S)NC)CC2)nc2ccccc21` showed an inhibition of -6.07%.
Compound `CC(C1CC1)N(Cc1ccccc1)C(=S)Nc1cccc(C(F)(F)F)c1` (configuration not stated) has an inhibition of 66.8%.
`COc1ccc(C2=Nc3cc(C)ccc3OC2)cc1` showed an inhibition of 23.2%.
Work on `Cc1ccc2c(c1)N=C(c1ccc(F)cc1)CO2` yielded an inhibition of 30.4%.
`Cc1ccc2c(c1)N=C(c1ccc(Cl)cc1)CO2` gave an inhibition of 29%.
`Clc1ccc(C2=Nc3cc(Cl)ccc3OC2)cc1` gave an inhibition of 15.6%.
`Cc1cc(=O)[nH]c(SCC(=O)N2CCC(Cc3ccccc3)CC2)n1` gave an inhibition of 0.43%.
Compound `CCN(C(=O)c1cc2cc3ccc(C)cc3nc2o1)c1ccc(OC)cc1` has an inhibition of 75.9%.
With `CS(=O)(=O)N1CCC(C(=O)N2CCN(c3ccc(F)cc3)CC2)CC1` the inhibition was -0.02%.
Work on `O=C(NCC(=O)N1CCc2ccccc2C1)c1ccc(Cl)cc1Cl` yielded an inhibition of 7.88%.
Compound `O=C(c1cc([N+](=O)[O-])ccc1N1CCCCC1)N1CCc2ccccc21` has an inhibition of 21%.
For `O=C(c1cc([N+](=O)[O-])ccc1Cl)N1CCc2ccccc21`, the inhibition was 43%.
Work on `C/C(CC(=O)Nc1ccc(Cl)cc1Cl)=N\NC(=O)c1ccco1` yielded an inhibition of 62.2%.
Work on `Cc1c2ccccc2nc2c(F)c(NC(C)C)c(F)c(F)c12` yielded an inhibition of 25.6%.
With `Cc1c2ccccc2nc2c(F)c(N(C)C)c(F)c(F)c12` the inhibition was 67.8%.
Compound `CCCn1c(NC(=O)c2cccc(S(=O)(=O)N3CCCC3)c2)nc2ccccc21` has an inhibition of 12.3%.
`Cc1[nH][nH]c(=O)c1N=Nc1ccccc1Cl` showed an inhibition of 2.18%.
For `Cc1[nH]n(S(=O)(=O)c2ccccc2)c(=O)c1N=Nc1cccc(Cl)c1`, the inhibition was 70.6%.
Work on `C#CCOCCOCCOCCNc1nc(N2CCN(C(=O)[C@H](CCC(=O)O)n3cc([C@@H](N)[C@H](C)CC)nn3)CC2)nc(N2CCN(C(=O)[C@H](CCCCN)n3cc([C@@H](N)CC(N)=O)nn3)CC2)n1` yielded an inhibition of -0.95%.
For `Cc1cccc2c(=O)c(Br)c(C)n(Cc3ccccc3)c12`, the inhibition was -19.5%.
Work on `CCOC(=O)Cn1c(=O)cc(C)c2cccc(C)c21` yielded an inhibition of 78.8%.
For `CC(NC(=S)NC(=O)c1ccccc1)c1ccccc1` (configuration not stated), the inhibition was 38.7%.
`COc1ccc(OC)c(C2Nc3ccccc3NC3=C2C(=O)CC(C)(C)C3)c1` (configuration not stated) gave an inhibition of 3.61%.
For `Cc1ccc(C)c(NC(=O)CN(C)C(=O)C2=NNC(=O)CC2)c1`, the inhibition was 10.7%.
With `CC(C)(C)NC(=O)COC(=O)c1cc(Cl)ccc1[N+](=O)[O-]` the inhibition was 70.2%.
Compound `NS(=O)(=O)c1ccc(NC(=O)COC(=O)c2cc(Cl)ccc2[N+](=O)[O-])cc1` has an inhibition of 16.2%.
`O=C(C1=C(O)C(=O)N(CCCn2ccnc2)C1c1ccc(F)cc1)c1ccco1` (configuration not stated) gave an inhibition of 1.68%.
`CC(C)(C)NS(=O)(=O)c1ccc(NC(=O)C2CC(=O)N(CCc3ccc(F)cc3)C2)cc1` (configuration not stated) showed an inhibition of 6.94%.
For `COc1ccc(CCN2CC(C(=O)NCC3(O)CCCCC3)CCC2=O)cc1` (configuration not stated), the inhibition was -4.96%.
For `Cc1cc(Nc2ccccc2)nc(NCc2ccccc2)n1`, the inhibition was 69.7%.
Compound `Cc1cc(OC2CCCCC2)nc(NCc2ccccc2)n1` has an inhibition of 29.8%.
For `Cc1cc(N2CCN(c3ccccc3)CC2)nc(NCc2ccccc2)n1`, the inhibition was 36.7%.
`Cc1cc(N2CCOCC2)nc(NCc2ccccc2)n1` showed an inhibition of 15.7%.
Work on `Cc1ccc(SCCC(=O)OCC(=O)Nc2ccc(C(N)=O)cc2)cc1` yielded an inhibition of -4.28%.
Work on `COc1cc(S(=O)(=O)Nc2ccncc2)ccc1F` yielded an inhibition of -1.45%.
For `COc1cccc(Nc2nc3cc(OC)ccc3cc2C#N)c1`, the inhibition was 2.07%.
For `O=C(Nc1nn[nH]n1)c1cc(-c2ccc(Cl)c(Cl)c2Cl)nc2ccccc12`, the inhibition was 28.1%.
`Cc1cc2[nH]c(=O)c(=O)[nH]c2cc1S(=O)(=O)N(C)C1CCCCC1` gave an inhibition of 13.6%.
`O=C(O)CN1C(=O)CSC1=S` showed an inhibition of -1.21%.
With `CC(C)OC(=O)CCCN1C(=O)c2ccc(N)cc2C1=O` the inhibition was -10.2%.
`COC(=O)C1=C(C)NC(C)=C(C(=O)OC)C1C(=O)OC1CCCCC1=O` (configuration not stated) showed an inhibition of -9.56%.
`CCOC(=O)C1CCN(CC(=O)Nc2c(C(=O)OC)[nH]c3cccc(C)c23)CC1` gave an inhibition of 2.06%.
In the case of `CC(=O)NCC(=O)OCC(=O)N1c2ccccc2Sc2ccccc21`, the inhibition is reported as 15.6%.
For `CCOC(=O)N1c2ccccc2Sc2ccccc21`, the inhibition was 11.9%.
`COc1cccc(CN(C)C(=O)Cc2c[nH]c3ccccc23)c1OC` gave an inhibition of 5.31%.
For `CCOC(=O)C1=C(COC(=O)c2ccc(C)s2)NC(=O)NC1C` (configuration not stated), the inhibition was 11.3%.
`CCS(=O)(=O)N1N=C(c2cccc(NS(C)(=O)=O)c2)CC1c1ccccc1` (configuration not stated) gave an inhibition of 36.4%.
For `Cc1nn(-c2nc3ccccc3s2)c(N)c1-c1ccc(Cl)cc1`, the inhibition was -4.69%.
For `Cc1nn(-c2nc3ccccc3[nH]2)c(=O)c2ccccc12`, the inhibition was 34%.
For `Cc1cc(C(=O)COC(=O)COc2ccc(C#N)cc2)c(C)n1C1CC1`, the inhibition was 47%.
For `CCC(=O)c1ccc(OCC(=O)OCC(=O)c2cc(C)n(CC3CCCO3)c2C)cc1` (configuration not stated), the inhibition was 70.2%.
In the case of `CC(C)c1ccc(NC(=O)C2CCCN2S(=O)(=O)c2ccccc2F)cc1` (configuration not stated), the inhibition is reported as -6.6%.
`O=c1[nH]c(O)c(C=Nc2ccc(F)c(Cl)c2)c(=O)[nH]1` showed an inhibition of 4.76%.
Work on `CC1=Nc2ccccc2/C1=C/c1c(O)[nH]c(=O)[nH]c1=O` yielded an inhibition of 1.63%.
For `O=C(Nc1cccc(Cl)c1)c1nc[nH]c1C(=O)NCc1ccccc1`, the inhibition was 78.3%.
`CCCNC(=O)N1CCC(Cc2ccccc2)CC1` gave an inhibition of 67.7%.
`O=C(c1cccs1)N1CCC(Cc2ccccc2)CC1` showed an inhibition of 11.9%.
In the case of `CCOCC(=O)N1CCC(Cc2ccccc2)CC1`, the inhibition is reported as 47.1%.
In the case of `Cc1cc(C(=O)N2CCC(Cc3ccccc3)CC2)c(C)o1`, the inhibition is reported as 15.3%.
`O=C(O)CCCC(=O)N1CCN(c2ncccn2)CC1` showed an inhibition of -16.3%.
`COc1ccc(-n2cc(C(=O)c3cc4ccccc4oc3=O)c(C(C)=O)n2)cc1` gave an inhibition of 19.3%.
`COc1ccc(CCNC(=O)c2cccc(S(=O)(=O)N3CCOCC3)c2)cc1OC` gave an inhibition of 16%.
With `O=C(COC(=O)c1ccc[nH]c1=O)c1ccc(Cl)s1` the inhibition was 21.8%.
With `O=C(Cc1ccc(Br)cc1)OCC(=O)c1ccc[nH]1` the inhibition was 79.4%.
With `O=C(Cc1ccc(Cl)c(Cl)c1)OCC(=O)c1ccc[nH]1` the inhibition was 70.6%.
With `O=C(COC(=O)c1nc(Cl)ccc1Cl)c1ccc[nH]1` the inhibition was 4.28%.
Compound `CC(=O)N1c2ccc(S(=O)(=O)NCC3CCC(C(=O)NCc4ccccc4)CC3)cc2CC1C` (configuration not stated) has an inhibition of 14.7%.
Work on `COc1ccc(CC2C(=O)N(C)C(=O)N(C)C2=O)c(OC)c1` yielded an inhibition of -3.03%.
`O=C/C(=C\Nc1ccc(Cl)cn1)c1nc2cc(Cl)ccc2o1` showed an inhibition of 58.2%.
With `CC(Oc1ccc2cc(-c3ccccc3)c(=O)oc2c1)C(=O)NCC1CCC(C(=O)O)CC1` (configuration not stated) the inhibition was 4.91%.
`COC(=O)C(C)Oc1ccc2c(-c3cccc([N+](=O)[O-])c3)cc(=O)oc2c1` (configuration not stated) showed an inhibition of 67.4%.
`COc1ccc(-c2cc(=O)oc3cc(OCC(C)=O)ccc23)cc1` gave an inhibition of 36.8%.
Work on `COc1ccc(-c2cc3ccc(OC(C)C(=O)O)cc3oc2=O)cc1` (configuration not stated) yielded an inhibition of -4.62%.
`COc1ccc(-c2cc(=O)oc3cc(OCC(=O)N(C)C)ccc23)cc1` showed an inhibition of -18.8%.
With `COc1ccc(-c2cc3ccc(OCC(N)=O)cc3oc2=O)cc1OC` the inhibition was 17.8%.
With `CC(=O)COc1ccc2c(-c3cccc([N+](=O)[O-])c3)cc(=O)oc2c1` the inhibition was -17.4%.
For `COc1ccc(-c2cc3ccc(OCC(C)=O)cc3oc2=O)cc1`, the inhibition was 15.4%.
With `NS(=O)(=O)c1ccc(CCNC(=O)c2cccc(S(=O)(=O)N3CCCC3)c2)cc1` the inhibition was 17.3%.
Work on `S=c1[nH]nc(C2CCCCC2)n1/N=C/c1cccc(Br)c1` yielded an inhibition of -5.05%.
For `O=C(c1ccco1)N1CCN(S(=O)(=O)c2ccc(Cl)cc2)CC1`, the inhibition was -7.62%.
Compound `COCCCNC(=O)Nc1ccc(F)cc1F` has an inhibition of -3.58%.
With `NC(=O)COc1cc2oc(=O)c3c(c2cc1Cl)CCCC3` the inhibition was -1.26%.
In the case of `CCN(CC)C(=O)c1sc(N)c(C(=O)OC(C)C)c1C`, the inhibition is reported as 29.4%.
Work on `O=C(O)C1CC=CCC1C(=O)c1ccccc1` (configuration not stated) yielded an inhibition of -2.95%.
For `O=c1cccccc1NN=C1CCCCCC1`, the inhibition was 15.8%.
Compound `CCOC(=O)c1sc(NC(=O)CSc2n[nH]c(C)n2)nc1C` has an inhibition of 23.3%.
Work on `CC(=C/c1ccco1)/C=N/NC(=O)c1ccncc1` yielded an inhibition of 52.5%.
In the case of `C/C(=N\Nc1nc(-c2ccccc2O)nc2ccccc12)c1ccccc1`, the inhibition is reported as 7.99%.
`CC(C)CCC(C(=O)O)C(C)CC(=O)Nc1ccn(-c2ccccc2)n1` (configuration not stated) showed an inhibition of -10%.
Compound `CSCCC(NC(=O)COc1ccccc1)C(=O)N(C)Cc1cccc(F)c1` (configuration not stated) has an inhibition of 23.5%.
`O=C(O)COc1ccc2c(-c3ccccc3)cc(=O)oc2c1` showed an inhibition of -4.18%.
`CCN(CC)C(=O)COc1ccc2c(-c3ccccc3)cc(=O)oc2c1` showed an inhibition of -10%.
For `Cc1ccc(NC(=O)CN(C)C(=O)CSc2ccccc2F)cc1`, the inhibition was 1.97%.
With `COc1ccc(C(CNC(=O)c2c(C)nn(Cc3ccccc3)c2Cl)N2CCOCC2)cc1` (configuration not stated) the inhibition was 11.7%.
Compound `COc1ccc(OCCC(=O)OCC(=O)NC2CCCCC2)cc1` has an inhibition of 39.1%.
For `COc1ccc(OCCC(=O)OCC(=O)NC2CCCCCCC2)cc1`, the inhibition was 42.5%.
With `O=C(COc1ccc(C(=O)c2ccccc2)cc1)NC1CCCCCC1` the inhibition was 55.6%.
With `O=C(COc1ccccc1)NCC(=O)NC1CCCCC1` the inhibition was 3.74%.
Compound `CCOc1ccc(CCNC(=O)CCc2nnc3ccc(N4CCCCC4)nn23)cc1OCC` has an inhibition of 20.8%.
With `Cc1cccc[n+]1C1C(c2ccccc2)C(C#N)=C(C(=C=[N-])C#N)NC1(O)C1CC1` (configuration not stated) the inhibition was 17.4%.
In the case of `COC(=O)c1ccc(CN2CCN(C3CCCCC3)C(CCO)C2)cc1` (configuration not stated), the inhibition is reported as -2.17%.
`CCOC(=O)[C@@H]1[C@H]2COc3ccc(Br)cc3[C@H]2N2C(=O)N(c3ccc(C(F)(F)F)cc3)C(=O)[C@]12C` showed an inhibition of 37.9%.
Compound `O=C(c1ccc(Cl)s1)N1CCCC1` has an inhibition of 31%.
For `O=C(c1ccc(Br)s1)N1CCCC1`, the inhibition was 46.3%.
Work on `Cc1ccc(NC(=O)CCC(=O)Nc2nnc(C3CCCCC3)s2)cc1` yielded an inhibition of -1.2%.
In the case of `NC(=NCCc1ccccc1)NS(=O)(=O)c1ccc2ccccc2c1`, the inhibition is reported as 51.5%.
